Bioassay records: PubChem BioAssay, National Center for Advancing Translational Sciences (NCATS)
p53ts 32C kill – p53ts cell cytotoxicity, permissive temperature. actives 0.93% (n = 130,000). Potency, µM (top dose mostly 46.1 µM), hits mostly cytotoxic. H1299-p53A138V at 32C, ATP luminescence viability, 24 h; further: nearly all actives have a fitted effect of over 55% in size
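H1299-p53 A138V cells (temperature-sensitive p53) exposed 24 h to up to 46 uM compound at 32C, where p53 is wild-type in conformation. Viability read as ATP luminescence and normalised to DMSO and 100 uM tamoxifen. AC50 fitted with the Hill equation.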
HPGD block – inhibitors of human 15-hydroxyprostaglandin dehydrogenase (HPGD); Potency, µM, most hits filed as inhibitors; AID 894; purified HPGD, NADH fluorescence kinetic, PGE2 substrate; P15428; actives 4.3% (n = 150,000); active means well fitted inhibition curve with a large enough effect, not every such curve was filed as active; inconclusive means small, poorly fitted or top-dose-only effect, or another doubt; inactive means no such curve, though single readings can be large or run the other way
Target sequence (P15428 whole entry, looked up): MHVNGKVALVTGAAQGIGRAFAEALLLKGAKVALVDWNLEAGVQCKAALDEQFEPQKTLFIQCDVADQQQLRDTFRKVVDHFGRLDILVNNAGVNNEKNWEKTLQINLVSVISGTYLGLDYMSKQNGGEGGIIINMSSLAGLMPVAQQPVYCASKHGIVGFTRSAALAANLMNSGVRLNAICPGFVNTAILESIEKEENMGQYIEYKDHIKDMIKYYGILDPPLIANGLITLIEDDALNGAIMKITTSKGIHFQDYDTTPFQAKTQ
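20 nM HPGD preincubated 15 min at room temperature with compound in 50 mM Tris-HCl pH 8, 0.01% Tween 20. Started with 1 mM NAD+ and 30 uM prostaglandin E2; NADH fluorescence (360/450 nm) read 5 times over 30-s intervals, last minus first.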
p53ts 39C tox – kills p53ts cells at the nonpermissive temperature. H1299-p53A138V viability at 39C, ATP luminescence, 24 h. Potency, µM (titrated, usually from 46.1 µM), hits mostly cytotoxic. actives 1.5% (n = 130,000); further: nearly all actives have a fitted effect of over 55% in size
12-hLO inh – blocks human 12-lipoxygenase activity; P18054; purified 12-hLO, xylenol orange hydroperoxide absorbance; Potency, µM (series often up to 57.1 µM), usual class: inhibitors; actives 0.12% (n = 150,000); further: nearly all actives have a fitted effect of over 55% in size
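Purified human 12hLO (150 nM), preincubated 15 min with compound, then 40 uM arachidonic acid for 30 min, room temperature, Hepes pH 7.0 with 0.01% Triton X-100. Hydroperoxide detected by ferrous iron/xylenol orange; 573/405 nm absorbance ratio gives reaction progress.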
Numbers stand for hits; – = inactive; ? = inconclusive; · = not tested or not shown; [ ] = dose if it differs, or a comment. Rows were chosen to be rich in hits. Some 4.4% of all compounds tested hit in one or more screens of this group. Unless noted, the call rests on the fitted dose curve; in most records, active means well fitted curve in the direction sought with a large enough effect; inconclusive means small, poorly fitted or top-dose-only effect, or another doubt; inactive means no such curve, though single readings can be large; an effect the other way counts as inactive or inconclusive.

SMILES	p53ts 32C kill	HPGD block	p53ts 39C tox	12-hLO inh
N[C@H](CO)Cc1cnc[nH]1	–	–	–	–
COC(=O)N1CCC[C@@]2(CCN(c3ccccn3)C2)C1	–	?	–	–
COC(=O)c1cc(-c2cccc(OC)c2)on1	–	–	–	–
Nc1nc(-c2ccc3c(c2)CCCC3)cs1	?	?	13µM	–
S=C(Nc1ccccn1)c1ccccn1	?	8.91µM	?	–
N=C(N)SCc1ccc(Cl)cc1Cl (tested in a mixture with another compound)	–[9.22 µM]	?	–[9.22 µM]	–[11.4 µM]
CCOC(=O)COc1ccc(C(=O)c2ccccc2)c(O)c1	–	16µM	–	–
O=[N+]([O-])c1cc(Cl)ccc1-c1nc(-c2ccccc2)no1	·	14µM	·	–
COc1ccc(-n2ncc3c(NC(C)(C)CO)ncnc32)cc1	13µM	·	10µM	·
CC(C)CC1(C(=O)NCC2CC2)C=CCN1C(=O)c1ccccc1 (stereo unspecified)	–	17.8µM	–	–
O=C(Cc1cc(=O)[nH]c(=O)[nH]1)NCCN1CCOCC1	13µM	–	?	–
O=C1CCC[C@@H]2CC(NCc3ccc(Cl)c(Cl)c3)C[C@@H]3CCN1[C@H]23 (stereo partly specified)	·	–	·	–[0.00818 µM]
Cc1sc2ncnc(NCC3CCCO3)c2c1C (stereo unspecified)	·	–	·	–
COc1ccccc1NC(=O)CSc1nc2ccccc2n1C(C)=O	–	15.8µM	–	–
Oc1ccccc1-c1cc(-c2ccccc2Cl)[nH]n1	–	14.1µM	–	?
Clc1ccccc1-c1nc(-c2ccccc2)n[nH]1	?	25µM	?	–
COc1ccc(-c2cn3cccnc3n2)cc1NC(=O)c1cc(C)cc(C)c1	–	·	–	·
O=S(=O)(NCc1ccccn1)c1cccc2cccnc12	–	·	–	·
Cc1cc(C)c(C)c(S(=O)(=O)NCc2ccc(C(=O)N3CCCCC3)cc2)c1C	–	2µM	–	–
COCCNC(=O)CCCCCn1c(=S)[nH]c2ccccc2c1=O	·	12.6µM	·	–
CC(=O)c1ccc2c(c1)N(CCCN1CCC(CCO)CC1)c1ccccc1S2	·	–	·	–
Cn1nnc2c(N3CCN(c4cccc(Cl)c4)CC3)ncnc21	–	·	–	·
CCOc1cccc2sc(N3CCN(C(=O)C(C)(C)C)CC3)nc12	–	·	?	·
O=C(CC1N=C2c3ccccc3N=C(SCC(=O)Nc3cccc(C(F)(F)F)c3)N2C1=O)NCc1cccs1 (stereo unspecified)	–	·	–	·
CC(=O)c1cccc(NC(=O)Nc2c(C)n(C)n(-c3ccccc3)c2=O)c1	–	·	–	·
SMILES	p53ts 32C kill	HPGD block	p53ts 39C tox	12-hLO inh
CC[C@H](C)[C@@H]1O[C@]2(CC[C@@H]1C)C[C@H]1C[C@H](CC=C(C)[C@@H](O[C@@H]3C[C@H](OC)[C@H](O[C@@H]4C[C@H](OC)[C@H](O)[C@H](C)O4)[C@H](C)O3)[C@@H](C)C=CC=C3CO[C@@H]4[C@@H](O)C(C)=C[C@@H](C(=O)O1)[C@]34O)O2	?	–	13µM	–
COc1ccc(NC(=O)CCc2c(C)nc3c(-c4ccccc4)c(C)nn3c2C)cc1Cl	–	·	?	·
CCOC(=O)c1cnc(SCc2cccc3ccccc23)nc1N	·	28µM	·	–
CN(C)Cc1ccccc1-c1nc(N(C)Cc2ccco2)c2ccccc2n1	–	–	–	–
CCOC(=O)CCCCC(=O)c1[nH]c(=O)[nH]c1CSCCO	·	–	·	–
CCCOc1ccc(CSc2nc3ccccc3[nH]2)cc1	·	–	·	–
O=c1c2c(nc3cc(-c4ccc(F)cc4)[nH]n13)CCCC2	13µM	?	10µM	–
COc1ccccc1Nc1c2c(nc3ccc(NC(=O)/C=C/c4cccc(OC)c4OC)cc13)CCCC2	–	·	–	·
CCC/C=C(\CCC)C(NS(=O)(=O)c1ccc(Cl)cc1)c1ccc(C(=O)OC)cc1 (stereo unspecified)	–	–	–	–
CC1CCN(C(=O)c2scc3c2OCCO3)CC1	–	15.8µM	–	–
CCOc1cc(/C=N/NC(=O)COc2ccc(C)cc2)ccc1OC(=O)c1cccs1	·	–	·	–
Cc1oc(-c2ccccc2F)nc1Cn1c(SCc2cccc(Cl)c2)nc2ccncc21	–	·	?	·
Cc1ccc(CNc2nc3ccccc3c3nc(-c4cccc(C)c4)nn23)cc1	–	·	–	·
Cc1c(C(=O)N(C)C2CCCCC2)sc2nc3ccc(N)cc3n12	·	8.9µM	·	–[0.00818 µM]
CC(/C=N/n1c(-c2ccccc2)n[nH]c1=S)=C\c1ccco1	·	?	·	–
CCOC(=O)c1cc(-c2ccc(OC)cc2)n(CCC(=O)NCc2ccccc2OC)c1C	–	·	–	·
Cc1ccc(C2=Nc3ccccc3N(CC(=O)NCc3ccc(F)cc3)C(=O)C2)cc1C	–	·	10µM	·
C[C@H]1Cc2c(COc3ccccc3)nc3c(c2CO1)CN(C(=O)c1cccnc1)CC3	·	–	·	–[11.4 µM]
CC(C)(C)C(=O)N1CCc2cc(-c3csc(N)n3)ccc21	·	–	·	–
CN(C)c1ncc2nc(-c3cccc(C#N)c3)c(=O)n(C[C@H]3CCCO3)c2n1	–	·	–	·
CC(C)(C)c1ccc(C(=O)Nc2cnccn2)cc1	5µM	–	5µM	–
COc1cc(C(=O)Nc2nnc(C(C)(C)C)s2)c([N+](=O)[O-])cc1OC	·	20µM	·	–
c1ccc2c(NC3CCNCC3)nc(-c3ccoc3)nc2c1	–	·	–	·
Cn1c(SCc2ccc(C(=O)Nc3nccs3)cc2)nnc1-c1ccccc1	·	14µM	·	–
CCN(c1ccccc1)S(=O)(=O)c1nnc(NC(=O)c2cccs2)s1	1µM	·	1.3µM	·
SMILES	p53ts 32C kill	HPGD block	p53ts 39C tox	12-hLO inh
CCCOc1ccc(OC(=O)c2sc3ncn(Cc4cccc(F)c4)c(=O)c3c2C)cc1	–	·	–	·
O=C(NCc1ccccc1)c1nc(S(=O)(=O)Cc2ccc(F)cc2)ncc1Cl	16µM	·	5µM	·
CCOc1ccc(-n2nc3ccc(NC(=O)c4ccc(-c5cccc(Cl)c5)o4)cc3n2)cc1	?	·	7.9µM	·
COC(=O)C(Cc1c[nH]c2ccccc12)NC(C)=O (stereo unspecified)	–	–	–	–
CC(=O)Nc1nonc1-c1nnc(SCc2ccccc2C)n1C	–	·	–	·
Cc1ccc(C)c(NC(=O)Cc2nc(CCl)cs2)c1	·	–	·	–
Cc1ccc(OCCn2cc(/C=C3\C(=O)NN(c4ccccc4)C3=O)c3ccccc32)cc1	·	–	·	–
CN(C)c1nc(N)nc(/C(C#N)=C/C2CC3C=CC2C3)n1 (stereo unspecified)	–	18µM	–	–
CCS(=O)(=O)Nc1ccc(-c2nnc(SCC(=O)c3ccc(NC(C)=O)c(OC)c3)o2)cc1	–	0.794µM	–	–
O=C(c1cnccn1)N1CCC2(CC1)CCN(c1ncccn1)CC2	–	–	–	–
CCn1c(CNC(=O)c2ccc(OC)cc2)nnc1SCC(=O)Nc1ccc(C)cc1	–	·	–	·
Cc1nn(-c2ccc3nnc(C)n3n2)c(C)c1CCC(=O)Nc1ccc(OC(F)(F)F)cc1	–	·	–	·
Cc1ccc(-n2c(C)cc(C(=O)CSc3nncs3)c2C)cc1	12.6µM	25.1µM	?	–
O=c1oc2ccccc2c(O)c1/C=C1\C=Nc2ccccc21	·	2.2µM	·	–
CCS(=O)(=O)Nc1ccc(C(=O)OC)cc1	–	14µM	–	–
Cc1ccccc1OCCCC(=O)NCc1ccco1	·	25.1µM	·	–
C=C(CC1([C@@H](NP(=O)(c2ccccc2)c2ccccc2)[C@H]2C[C@@H]2CCCC)CC1)c1ccccc1	–	–	25µM	–
